The nature of assay [1]: binders of probe aFSTL3 on microarray, primary screen, stem cell growth factor project, biochemical, small-molecule microarray, fluorescence 635/667 (AID 1064).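 Also: measures binding of the biotinylated anti-FSTL3 antibody to printed compounds.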 The settings on record: higher = more signal.
Assay [2] in a line: binders from COS7 lysate, DM2A8 probe, primary screen, torsin A project, cell lysate, small-molecule microarray, fluorescence 635/667 (AID 1065). Particulars: higher = more signal, COS7 lysate expressing mutant human TOR1A.
A short description of assay [3]: binders of probe aFGF2 on microarray, primary screen, stem cell growth factor project, biochemical, small-molecule microarray, fluorescence 635/667 (AID 1067).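 Also: measures binding of biotinylated aFGF2 protein to printed compounds on slides; z-score merges feature fluorescence and signal-to-noise across triplicate slides.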 The settings on record: higher = more signal.
Assay [4] can be described thus: binders of probe aFGF10 on microarray, primary screen, stem cell growth factor project, biochemical, small-molecule microarray, fluorescence 635/667 (AID 1071).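 Also: score merges 667 nm spot intensity and signal to noise from triplicate slides.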 Particulars: higher = more signal.
The target of assay [5] is Neurogenic locus notch homolog protein 2 (Homo sapiens) (UniProt Q04721). As to the kind of experiment: Notch2 binders on small-molecule microarrays, primary screen, biochemical, small-molecule microarray, 635 nm fluorescence, stem cell growth factors (AID 1073). The settings on record: Notch2 binding, higher = more signal.
The target of assay [6] is Pro-neuregulin-1, membrane-bound isoform (Homo sapiens) (UniProt Q02297). As to the kind of experiment: NRG1 binders on small-molecule microarrays, primary screen, psychiatric disease protein project, biochemical, small-molecule microarray, fluorescence 635/667 (AID 1075).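 Also: score combines 667 nm spot fluorescence with signal to noise.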 Particulars: NRG1 binding, 635 nm fluorescence, higher = more signal.
Assay [7] concerns Neuregulin-1 EGF-like domain. In words: binders of neuregulin-1 EGF-like domain, primary screen, biochemical, small-molecule microarray, 635 nm fluorescence (AID 1081).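 Also: binding of the protein to compounds printed on small-molecule microarray slides.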 The settings on record: small-molecule microarray binding, higher = more signal.
The nature of assay [8]: FRG1 promoter luciferase signal modulators, primary screen, FRG1 inhibition for FSHD, cell-based, C2C12 myotubes, firefly/Renilla luciferase, luminescence (AID 1084). The settings on record: higher = more signal, called active from +8 up or from −8 down.
Assay [9] is described as follows: binders of probe aFST on microarray, primary screen, stem cell growth factor project, biochemical, small-molecule microarray, fluorescence 635/667 (AID 1086).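 Also: score merges 667 nm fluorescence with signal-to-noise of each printed compound spot.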 Particulars: higher = more signal.
Assay [10] is described as follows: binders of probe aHhip on microarray, primary screen, stem cell growth factor project, biochemical, small-molecule microarray, fluorescence 635/667 (AID 1087).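 Also: score merges spot fluorescence at 667nm with spot signal to noise ratio.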 Particulars: higher = more signal.

Active and inactive are the calls of the source.

Chain of Neurogenic locus notch homolog protein 2 (Homo sapiens) (Q04721 whole entry, looked up, canonical isoform): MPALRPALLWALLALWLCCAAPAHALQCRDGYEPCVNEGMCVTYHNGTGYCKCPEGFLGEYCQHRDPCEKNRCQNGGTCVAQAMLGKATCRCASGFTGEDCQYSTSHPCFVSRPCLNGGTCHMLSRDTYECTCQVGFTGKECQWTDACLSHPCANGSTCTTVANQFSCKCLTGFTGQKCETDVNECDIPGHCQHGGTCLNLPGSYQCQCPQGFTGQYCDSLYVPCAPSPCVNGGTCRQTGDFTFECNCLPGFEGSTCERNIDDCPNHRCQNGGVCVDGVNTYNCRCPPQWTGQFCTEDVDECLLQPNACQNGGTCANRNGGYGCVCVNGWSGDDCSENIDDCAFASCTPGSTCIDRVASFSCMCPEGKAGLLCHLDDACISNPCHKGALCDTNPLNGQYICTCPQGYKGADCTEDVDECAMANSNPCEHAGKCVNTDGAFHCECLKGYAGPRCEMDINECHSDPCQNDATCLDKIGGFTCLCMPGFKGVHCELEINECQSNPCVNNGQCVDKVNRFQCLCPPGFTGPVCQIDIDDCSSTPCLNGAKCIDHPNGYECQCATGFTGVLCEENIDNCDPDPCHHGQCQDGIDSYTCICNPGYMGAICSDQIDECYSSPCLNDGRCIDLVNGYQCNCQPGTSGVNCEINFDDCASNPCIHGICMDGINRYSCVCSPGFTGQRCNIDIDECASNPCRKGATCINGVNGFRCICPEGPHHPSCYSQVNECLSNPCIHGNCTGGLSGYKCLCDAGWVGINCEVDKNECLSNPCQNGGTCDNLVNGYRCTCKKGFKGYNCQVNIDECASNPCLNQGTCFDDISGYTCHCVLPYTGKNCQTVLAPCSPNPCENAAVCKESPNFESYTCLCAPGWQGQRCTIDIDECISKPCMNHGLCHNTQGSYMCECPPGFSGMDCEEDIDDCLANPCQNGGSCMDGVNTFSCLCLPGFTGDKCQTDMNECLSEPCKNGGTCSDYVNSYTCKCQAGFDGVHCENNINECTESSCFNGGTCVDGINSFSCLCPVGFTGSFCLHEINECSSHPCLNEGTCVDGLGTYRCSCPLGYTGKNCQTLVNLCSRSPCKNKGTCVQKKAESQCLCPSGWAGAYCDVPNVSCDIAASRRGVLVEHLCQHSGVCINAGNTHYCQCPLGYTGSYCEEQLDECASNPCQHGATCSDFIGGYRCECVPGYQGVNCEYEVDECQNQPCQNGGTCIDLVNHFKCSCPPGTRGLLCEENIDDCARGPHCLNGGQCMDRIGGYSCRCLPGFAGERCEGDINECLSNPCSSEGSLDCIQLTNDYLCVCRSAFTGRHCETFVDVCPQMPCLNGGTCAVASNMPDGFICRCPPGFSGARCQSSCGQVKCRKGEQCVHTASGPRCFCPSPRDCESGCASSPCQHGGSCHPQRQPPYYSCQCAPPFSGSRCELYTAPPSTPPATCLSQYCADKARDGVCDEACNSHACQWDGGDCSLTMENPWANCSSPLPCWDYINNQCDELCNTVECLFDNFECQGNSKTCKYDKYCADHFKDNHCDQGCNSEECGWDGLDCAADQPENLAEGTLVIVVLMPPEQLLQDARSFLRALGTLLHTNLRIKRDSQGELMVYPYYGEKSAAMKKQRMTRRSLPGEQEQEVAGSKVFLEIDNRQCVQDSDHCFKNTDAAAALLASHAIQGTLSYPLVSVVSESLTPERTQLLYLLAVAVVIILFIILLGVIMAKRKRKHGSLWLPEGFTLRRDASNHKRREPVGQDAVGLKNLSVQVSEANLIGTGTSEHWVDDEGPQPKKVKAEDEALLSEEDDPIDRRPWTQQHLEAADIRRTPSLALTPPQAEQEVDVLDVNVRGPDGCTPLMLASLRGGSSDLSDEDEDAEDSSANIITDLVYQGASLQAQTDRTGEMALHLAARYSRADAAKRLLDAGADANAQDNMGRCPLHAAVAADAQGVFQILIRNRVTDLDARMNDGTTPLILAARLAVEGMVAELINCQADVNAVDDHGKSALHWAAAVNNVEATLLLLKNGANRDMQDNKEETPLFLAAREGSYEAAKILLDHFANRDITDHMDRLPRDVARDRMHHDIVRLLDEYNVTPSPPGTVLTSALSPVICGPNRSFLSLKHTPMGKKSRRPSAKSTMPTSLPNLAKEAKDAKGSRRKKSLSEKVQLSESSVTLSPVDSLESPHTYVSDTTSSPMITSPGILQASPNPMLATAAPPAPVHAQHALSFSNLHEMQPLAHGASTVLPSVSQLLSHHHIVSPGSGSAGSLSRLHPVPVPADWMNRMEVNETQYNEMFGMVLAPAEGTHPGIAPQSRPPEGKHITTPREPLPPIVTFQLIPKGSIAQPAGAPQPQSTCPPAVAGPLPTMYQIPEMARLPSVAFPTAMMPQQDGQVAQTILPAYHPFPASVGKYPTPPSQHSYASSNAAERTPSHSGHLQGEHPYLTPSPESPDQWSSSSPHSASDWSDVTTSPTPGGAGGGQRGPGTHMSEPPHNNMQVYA
Chain of Pro-neuregulin-1, membrane-bound isoform (Homo sapiens) (Q02297 whole entry, looked up, the tested form may be a part, canonical isoform): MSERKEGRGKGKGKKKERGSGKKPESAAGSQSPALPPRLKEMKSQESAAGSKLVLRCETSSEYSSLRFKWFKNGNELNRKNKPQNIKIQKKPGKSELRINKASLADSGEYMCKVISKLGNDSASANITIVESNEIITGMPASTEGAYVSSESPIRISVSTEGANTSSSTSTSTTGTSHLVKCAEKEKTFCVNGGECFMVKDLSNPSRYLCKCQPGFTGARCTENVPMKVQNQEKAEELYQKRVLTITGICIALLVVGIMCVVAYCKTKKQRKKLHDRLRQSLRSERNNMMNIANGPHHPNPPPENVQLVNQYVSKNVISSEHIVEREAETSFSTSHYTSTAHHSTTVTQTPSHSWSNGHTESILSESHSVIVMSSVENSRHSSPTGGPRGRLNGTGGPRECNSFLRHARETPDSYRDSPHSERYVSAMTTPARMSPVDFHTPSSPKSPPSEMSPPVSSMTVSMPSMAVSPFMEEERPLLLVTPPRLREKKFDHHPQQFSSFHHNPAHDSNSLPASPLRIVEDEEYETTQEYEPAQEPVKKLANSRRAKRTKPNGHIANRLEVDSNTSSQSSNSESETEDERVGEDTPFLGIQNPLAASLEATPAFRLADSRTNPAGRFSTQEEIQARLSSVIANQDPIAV

Turning to `COc1ccc(O[C@H]2C=C[C@@H](c3ccccc3)O[C@@H]2CON=C(C)CCN2CCc3nc(-c4ccccc4)c(-c4ccccc4)cc3C2)cc1`, the composite z-score in assay [1] is -0.311; in assay [2], 0.183; in assay [3], -0.0909; in [4] it was -0.631; in assay [5] it was -0.167; in [6], 0.617. Moreover, the composite z-score in [7] was -0.0088; in [9], 0.371; in assay [10] it was 0.136. Moreover, the z-score in assay [8] is 0.282 (inactive).

Take `CCOC(=O)[C@H](Cc1ccccc1)NC(=O)CCC1CC(OC(=O)NCc2ccc3c(c2)OCO3)CC2(CCCC(COC(=O)NCCC(C)C)O2)O1` (stereo not given in full): the composite z-score in [1] was -0.545; in [2], 0.107; in assay [3], -0.0193; in assay [4], 0.755; in assay [5] it was 0.523; in [6], 1.41. The composite z-score in assay [7] turned out to be 1.06; in [9], 0.169; in assay [10] it was 0.268. Moreover, the z-score in assay [8] was 0.548 (inactive).

On to `C=CC[C@@H]1C=C[C@H](ON=C2[C@H]3CCn4c(=O)n(-c5ccccc5)c(=O)n4[C@H]3[C@H](O)[C@@H]3O[C@H]23)[C@@H](CO)O1`, for which the composite z-score in [1] was -0.356; in [2], 0.189; in assay [3], -0.065; in [4] it was 0.274; in assay [5], 0.502; in assay [6], 0.19. In addition, the composite z-score in assay [7] was determined as 0.0586; in assay [9], 0.0716; in assay [10] it was 0.104. For the same molecule, the z-score in assay [8] is -0.299 (inactive).

Consider `CCN1C(=O)[C@H]2[C@H]3[C@H](O)[C@H](O)CC(=NOC[C@H]4O[C@H](c5ccccc5)C=C[C@@H]4Oc4ccc(OC)cc4)[C@@H]3CC[C@H]2C1=O`, for which the composite z-score in assay [1] is -0.0474; in [2] it was 0.174; in assay [3], 0.0338; in [4], 0.999; in assay [5], 0.887; in assay [6], 0.488. In addition, the composite z-score in [7] was found to be 0.953; in [9], 0.0352; in assay [10], 0.351. For the same molecule, in assay [8], the z-score was 0.52 (inactive).

For `CC(C)CCN1CCc2nc(COc3ccccc3)c3c(c2C1)CO[C@@H](C)C3`, the composite z-score in assay [1] was 0.188; in [2], 0.369; in assay [3], -0.0819; in assay [4] it was 0.0995; in assay [5] it was -0.0065; in [6] it was 0.385. Further, the composite z-score is 0.135 in [7], 0.138 in assay [9] and 0.0623 in [10]. In addition, the z-score in [8] was 0.0476 (inactive).

Turning to `COC(=O)CC=C[C@@H](C)[C@@H](C=NO[C@@H]1O[C@H](COC(C)=O)[C@@H](OC(C)=O)[C@H](OC(C)=O)[C@H]1OC(C)=O)NS(=O)(=O)c1ccc(C)cc1`, the composite z-score in assay [1] is -0.486; in assay [2], 0.969; in [3] it was -0.158; in [4] it was 0.367; in assay [5], 1.11; in assay [6] it was -0.993. Also, the values for the composite z-score in [7], in assay [9] and in assay [10] were -1.37, 0.068 and -0.0645, respectively. Moreover, the z-score in assay [8] was -0.443 (inactive).

As for `COC(=O)[C@H]1[C@@H](O)[C@@]2(O)c3ccccc3O[C@@]2(c2ccccc2)[C@@H]1c1ccccc1`, the composite z-score in [1] was 1.08; in assay [2], 0.177; in assay [3], -0.114; in assay [4], 0.269; in assay [5], 0.254; in assay [6] it was -0.68. Besides, the composite z-score in assay [7] is 0.768; in assay [9], 0.0643; in assay [10], -0.301. Further, the z-score in assay [8] is -0.886 (inactive).

`CC(C)CON=C1C[C@@H](O)[C@@H](O)[C@@H]2[C@@H]3C(=O)N(C4CCCCC4)C(=O)[C@@H]3CC[C@H]12`: the composite z-score is -0.475 in assay [1]; 0.6 in assay [2]; -0.0383 in assay [3]; 0.848 in [4]; 1.14 in assay [5]; 0.936 in assay [6]. Also, the results for the composite z-score in [7], in assay [9] and in assay [10] were 0.743, 0.272 and -0.169, respectively. For the same molecule, in [8], the z-score was -0.276 (inactive).

In the case of `CCOC(=O)[C@H](CC(C)C)NC(=O)CCC1CC(OC(=O)NCc2cccc3ccccc23)CC2(CCCC(COC(=O)NCCOC)O2)O1` (stereo not given in full), the composite z-score was -0.56 in [1]; 0.071 in assay [2]; -0.0216 in [3]; 0.482 in assay [4]; 1.36 in assay [5]; 1.27 in assay [6]. Further, the composite z-score in assay [7] was 0.931; in assay [9], 0.754; in assay [10], -0.214. Further, the z-score in assay [8] is -0.0725 (inactive).

`CO[C@@H]1COC(=O)[C@H](CCSC)NC(=O)CC=C[C@@H](C)COC(=O)CCC[C@H]1C`: the composite z-score in assay [1] was -0.994; in [2], 2.94; in [3], -0.167; in assay [4], 0.114; in assay [5], -0.559; in [6], -1.28. The composite z-score in assay [7] was 1.15; in [9], 1.41; in assay [10], -0.161. In addition, in assay [8], the z-score is 0.0651 (inactive).

On to `C[C@@H]1CC[C@H]2C(=O)O[C@@H](COc3ccc(C(C)(C)C)cc3)CN2[C@@H]1c1ccc(Br)cc1`, for which the composite z-score in assay [1] was -0.368; in [2], -0.257; in assay [3], -0.162; in assay [4], -0.249; in [5], -0.538; in assay [6], -0.0758. The composite z-score in [7] was -0.976; in assay [9] it was -0.217; in assay [10], -0.134. Moreover, the z-score in assay [8] is 1.03 (inactive).

In the case of `O=C1[C@H]2[C@H]3[C@H](O)[C@H](O)CC(=NOC[C@@H](O)COCc4ccco4)[C@H]3CC[C@H]2C(=O)N1c1ccc(F)cc1F`, the composite z-score was -0.191 in [1]; 0.862 in [2]; -0.142 in assay [3]; 0.0434 in assay [4]; -0.853 in assay [5]; -0.452 in assay [6]. The values for the composite z-score in [7], in assay [9] and in assay [10] were 1.23, -0.999 and -0.0047, respectively. Further, the z-score in assay [8] is -1.53 (inactive).

On to `CC(CCN1CCc2nc(-c3ccccc3)c(-c3ccccc3)cc2C1)=NOC[C@@H](O)[C@H]1O[C@@H]2OC(C)(C)O[C@@H]2[C@H]1O`, for which the composite z-score in assay [1] was -0.621; in assay [2], 0.59; in assay [3] it was -0.085; in assay [4], 0.455; in assay [5], 0.331; in [6], 0.609. Also, the composite z-score in assay [7] was 0.676; in [9] it was 0.319; in assay [10] it was 0.0139. In addition, the z-score in [8] is 1.54 (inactive).

For the origin of these results see PubChem BioAssay.
